High-throughput results: PubChem, National Center for Advancing Translational Sciences (NCATS)
S-ASM inh = Inhibitors of Secretory Acid Sphingomyelinase (S-ASM): qHTS | Sphingomyelin phosphodiesterase (Homo sapiens), P17405 | Potency, µM (titrated, usually from 57.5 µM), for inactives: at the top dose activity change, negative = inhibition, actives largely listed as inhibitors | placental ASM, HMU-PC fluorogenic substrate, 60 min | AID 504937, 2011 | 340,000 compounds, 0.006% hits
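Fluorescence read-out (Ex 386 nm, Em 447 nm) after stopping the reaction at pH 10. Enzyme: ASM from human placenta; substrate HMU-PC0, 9 uM final; 60 min, 37 °C. Compound preincubation 10 min, ambient temperature.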
TDP1 block = qHTS Assay for Inhibitors of Tyrosyl-DNA Phosphodiesterase (TDP1) | Tyrosyl-DNA phosphodiesterase 1 (Homo sapiens), Q9NUW8 | Potency, µM (doses to about 130 µM), inactives show top-dose activity change, negative = inhibition, actives largely listed as inhibitors | recombinant TDP1, AlphaScreen DNA substrate cleavage | 350,000 compounds, 0.28% hits; further: on the % scale 0 is the no-effect control and ±100 the full control effect; nearly all actives have a fitted effect of over 40% in size
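Recombinant human Tdp1 (E. coli-expressed, 1 nM final) preincubated with compounds 15 min at room temperature, then 5'-biotin/3'-phosphotyrosine-FITC DNA substrate (15 nM final) added for 5 min. AlphaScreen beads (10 ug/ml final) added 10 min; cleavage lowers signal.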
VDR inh = Inhibitors of the vitamin D receptor (VDR): qHTS. VDR-SRC2-3 peptide fluorescence polarization, 2 h. Potency, µM, for inactives: max response, negative = inhibition, hits mostly inhibitors. 400,000 compounds, 0.93% hits; further: on the % scale 0 is the no-effect control and ±100 the full control effect
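Signal is fluorescence polarization, reporting how far test compounds block the interaction of VDR with the SRC2-3 coregulator peptide after a 2 h room-temperature incubation.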
PLK1 PBD block = qHTS for Inhibitors of PLK1-PDB (polo-like kinase 1 - polo-box domain): Primary Screen; Plk1 PBD binding of FITC phosphopeptide, fluorescence polarization; Potency, µM, without a hit: max response, negative = inhibition, most hits filed as inhibitors; 360,000 compounds, 2.8% hits; further: series mostly up to about 57 µM; on the % scale 0 is the no-effect control and ±100 the full control effect; nearly all actives have a fitted effect of over 65% in size
Target sequence (P53350 whole entry, looked up, the tested form may be a part): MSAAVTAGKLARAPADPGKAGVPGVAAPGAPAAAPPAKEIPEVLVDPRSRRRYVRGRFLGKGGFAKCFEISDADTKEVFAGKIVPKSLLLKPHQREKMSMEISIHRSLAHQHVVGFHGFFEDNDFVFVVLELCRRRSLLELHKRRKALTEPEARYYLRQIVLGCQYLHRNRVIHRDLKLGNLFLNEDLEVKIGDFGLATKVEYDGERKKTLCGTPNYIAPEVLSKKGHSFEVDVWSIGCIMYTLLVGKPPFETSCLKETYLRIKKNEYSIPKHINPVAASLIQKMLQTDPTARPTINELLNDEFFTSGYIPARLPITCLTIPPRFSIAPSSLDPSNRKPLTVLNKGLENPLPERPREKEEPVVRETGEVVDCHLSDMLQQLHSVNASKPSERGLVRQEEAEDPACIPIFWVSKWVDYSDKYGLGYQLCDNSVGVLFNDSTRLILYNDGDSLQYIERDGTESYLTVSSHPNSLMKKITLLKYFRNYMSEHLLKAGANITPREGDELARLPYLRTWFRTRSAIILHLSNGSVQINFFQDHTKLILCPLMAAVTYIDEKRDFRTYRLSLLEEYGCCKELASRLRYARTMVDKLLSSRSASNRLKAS
Tb PFK inh = qHTS Assay to Find Inhibitors of T. brucei phosphofructokinase; T. brucei PFK, ADP-Glo luminescence; AID 485367, 2010; Potency, µM (titrated, usually from 57.5 µM), inactives show at the top dose activity, negative = inhibition, actives largely listed as inhibitors; ATP-dependent 6-phosphofructokinase (Trypanosoma brucei brucei), O15648; 330,000 compounds, 0.17% hits;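 further: 0% = uninhibited 1x PFK enzyme wells and -100% = no-enzyme wells; nearly all actives have a fitted effect of over 60% in size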
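Activity is normalized to no-enzyme wells (full inhibition) and 1.25 nM enzyme wells (no inhibition). Reaction: 0.5 mM F6P, 0.1 mM ATP, 45 min RT, ADP-Glo luminescence; concentration-response curves fitted and classed by quality.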
Pin1 inhibitor = qHTS Assay to Find Inhibitors of Pin1. Pin1 FP peptide displacement, HiFluor488, 10 min. Peptidyl-prolyl cis-trans isomerase NIMA-interacting 1 (Homo sapiens), Q13526. AID 504891, 2011. 390,000 compounds, 0.009% hits. Potency, µM (series often up to 115 µM), inactives show top-dose activity, negative = inhibition, usual class: inhibitors; active means well fitted inhibition curve with a large enough effect in the polarisation, with a control signal flat, not every such curve was filed as active; inconclusive means small, poorly fitted or top-dose-only effect, or effect the other way, or a change in a side signal; inactive means no such curve, though single readings can be large or run the other way; the % refers to the polarisation; further: on the % scale 0 is the no-effect control and ±100 the full control effect
* = called active by the depositor; ! = not active in a repeat; [ ] = remark or other dose. Only some compounds are listed: those with a hit (about 3.1% of all), similar ones and a draw of the others. Unless noted, the call rests on the fitted dose curve; in most records, active means well fitted curve in the direction sought with a large enough effect; inconclusive means small, poorly fitted or top-dose-only effect, or another doubt; inactive means no such curve, though single readings can be large; an effect the other way counts as inactive or inconclusive. Potency means the concentration at half of the fitted maximal effect.

What do the screens show for `CCCCSc1ncc(C(=O)OCC)c(N)n1`?
S-ASM inh: -1%; TDP1 block: -5%; VDR inh: -25%; PLK1 PBD block: 9.5µM*; Tb PFK inh: -6%; Pin1 inhibitor: 1%

What do the screens show for `O=C(OCCCN1C(=O)c2ccccc2C1=O)c1ccco1`?
S-ASM inh: 2%; TDP1 block: 9%; VDR inh: 2%; PLK1 PBD block: 27µM*; Tb PFK inh: -6%; Pin1 inhibitor: 0%

Results for Cc1cccc(OCc2nc3ccccc3c(=O)n2N)c1 ?
S-ASM inh: 1%; TDP1 block: 5%; VDR inh: 8%; PLK1 PBD block: 24µM*; Tb PFK inh: -2%; Pin1 inhibitor: -6%

Results for COC(=O)c1ccc(NC(=S)NNC(=O)c2ccccc2)cc1 ?
S-ASM inh: -1%; TDP1 block: 7%; VDR inh: 3%; PLK1 PBD block: inconclusive; Tb PFK inh: -17%; Pin1 inhibitor: 1%

What do the screens show for `CC[C@]12c3[nH]c4cc(CCC(=O)N(C)C)ccc4c3CCN1C(=O)[C@@H](CC(=O)NC(C)(C)C)C[C@@H]2C(=O)N1CCN(C(=O)C2CC2)CC1`?
S-ASM inh: 10%; TDP1 block: 0%[56.1 µM]; VDR inh: 9%; PLK1 PBD block: -8%; Tb PFK inh: 1%; Pin1 inhibitor: -15%

What do the screens show for `Nc1ccc(N2CCCCC2)c(S(=O)(=O)Nc2ccccc2Cl)c1`?
S-ASM inh: -6%; TDP1 block: 1%; VDR inh: -14%; PLK1 PBD block: 27µM*; Tb PFK inh: -9%; Pin1 inhibitor: -10%

How did CN(Cc1ccccc1)c1nc(-c2ccc(F)cc2)cc(C(F)(F)F)n1 do in these assays?
TDP1 block: 22µM*; VDR inh: -17%; Pin1 inhibitor: -4%

Results for O=C1OC2(c3cc(I)c(O)c(I)c3Oc3c2cc(I)c(O)c3I)c2c(Cl)c(Cl)c(Cl)c(Cl)c21 ?
TDP1 block: 29%; VDR inh: 5µM*

Results for COc1ccc(CC(=O)N[C@@H](C)C(=O)N2CCC3(CC2)NCCc2[nH]cnc23)cc1 ?
S-ASM inh: -1%; TDP1 block: 3%; VDR inh: -8%; PLK1 PBD block: -9%; Tb PFK inh: 1%; Pin1 inhibitor: -1%

How did COc1ccc(C(=O)ON=C2C=C(C)C(=O)C(C)=C2)cc1 do in these assays?
S-ASM inh: 3%; TDP1 block: 0%; VDR inh: -11%; PLK1 PBD block: -14%; Tb PFK inh: 8%; Pin1 inhibitor: 4%

What do the screens show for `CCN(CC)CCOC(=O)c1ccc(NC(=O)c2cc3c(=O)n(CC)c4ccccc4c3s2)cc1`?
TDP1 block: 5%; VDR inh: 16%; Pin1 inhibitor: 28%

What do the screens show for `CCCCn1c(NC(=O)c2ccco2)c(S(=O)(=O)c2ccc(C)cc2)c2nc3ccccc3nc21`?
S-ASM inh: inactive; TDP1 block: 0%; VDR inh: inconclusive; PLK1 PBD block: inconclusive; Tb PFK inh: 3%; Pin1 inhibitor: inconclusive

Results for CCCc1nn2c(=O)cc(COc3ccc(NC(=O)c4ccco4)cc3)nc2s1 ?
S-ASM inh: 4%; TDP1 block: -17%; VDR inh: -25%; PLK1 PBD block: 21µM*; Tb PFK inh: 1%; Pin1 inhibitor: 3%

How did O=C(Nc1ccc(Cl)cc1)OCCN1CCOCC1 do in these assays?
S-ASM inh: 2%; VDR inh: -9%; PLK1 PBD block: -2%; Pin1 inhibitor: -2%

How did O=C1c2ccccc2C(=O)N1CCCc1nc(-c2ccccn2)no1 do in these assays?
S-ASM inh: 3%; TDP1 block: 2%; VDR inh: -18%; PLK1 PBD block: 30µM*; Tb PFK inh: -8%; Pin1 inhibitor: -8%

Results for CS(=O)(=O)Oc1ccc(Br)c2cccnc12 ?
S-ASM inh: 0%; TDP1 block: 5%; VDR inh: -14%; PLK1 PBD block: 0%; Tb PFK inh: 3%; Pin1 inhibitor: -6%

Results for COc1ccc(OC)c(N2C(N)=NC(N)=NC23CCCC3)c1 ?
S-ASM inh: 3%; TDP1 block: 1%; VDR inh: -12%; PLK1 PBD block: -17%; Tb PFK inh: 0%; Pin1 inhibitor: -6%

How did CCc1nc(Oc2cccc(F)c2)c2oc3ccccc3c2n1 do in these assays?
TDP1 block: inconclusive; VDR inh: 7%; Pin1 inhibitor: -2%

Results for CCOc1ccc(CNC(=O)Cn2ccc3cc(S(=O)(=O)N4CCCC4)ccc32)cc1 ?
S-ASM inh: -5%; TDP1 block: 0%; VDR inh: -14%; PLK1 PBD block: 27µM*; Tb PFK inh: 3%; Pin1 inhibitor: 4%

How did O=C(O)CSc1nnc(-c2ccccc2)c(-c2ccccc2)n1 do in these assays?
S-ASM inh: 1%; TDP1 block: 6%; VDR inh: inconclusive; PLK1 PBD block: 9.5µM*; Tb PFK inh: -1%; Pin1 inhibitor: 0%

Results for O=C(CN1CCN(C(=O)c2ccco2)CC1)Nc1c2c(nc3c1CCC3)CCCC2 ?
S-ASM inh: 0%; TDP1 block: 89µM*; VDR inh: -17%; PLK1 PBD block: -4%; Tb PFK inh: 9%; Pin1 inhibitor: -12%

What do the screens show for `CCN(Cc1ccccc1)C(=O)Cn1c(=O)n(-c2ccc(C)c(C)c2)c(=O)c2c(C)c(C)sc21`?
TDP1 block: 3%; VDR inh: 6%; Pin1 inhibitor: 18%

Results for O=C(/C=C/c1ccco1)NCC(=O)N/N=C/c1ccc([N+](=O)[O-])cc1 ?
S-ASM inh: -8%; TDP1 block: 3%; VDR inh: inconclusive; PLK1 PBD block: 11µM*; Tb PFK inh: -2%; Pin1 inhibitor: inconclusive

What do the screens show for `Cc1cccc(N2C(N)=NC(N)=NC23CCCCC3)c1`?
S-ASM inh: 4%; TDP1 block: -1%; VDR inh: -25%; PLK1 PBD block: 2.7µM*; Tb PFK inh: 1%; Pin1 inhibitor: 24%

What do the screens show for `Cc1ccc(N2CCN(C(=S)c3ccc(-c4ccccc4[N+](=O)[O-])o3)CC2)cc1`?
S-ASM inh: -8%; TDP1 block: 10%; VDR inh: inconclusive; PLK1 PBD block: 9.5µM*; Tb PFK inh: 1%; Pin1 inhibitor: 0%

What do the screens show for `CCOc1ccc(-c2csc(/C(C#N)=C\c3ccc(O)c([N+](=O)[O-])c3)n2)cc1`?
S-ASM inh: -17%; TDP1 block: 5%; VDR inh: -2%; PLK1 PBD block: 19µM*; Tb PFK inh: -3%; Pin1 inhibitor: inconclusive

Results for CN(CCC#N)C(=O)COC(=O)c1ccc2[nH]c3c(c2c1)CCCC3 ?
S-ASM inh: 1%; TDP1 block: 2%; VDR inh: -19%; PLK1 PBD block: -2%; Tb PFK inh: -5%; Pin1 inhibitor: 4%

What do the screens show for `COc1ccc(CN(Cc2ccccc2)C(=O)c2cccc(C#N)c2)cc1COc1ccc(NC(C)=O)cc1`?
TDP1 block: 0%; VDR inh: -11%; Pin1 inhibitor: 18%
